About 79,000 compounds went through this panel and 15% of them were active in at least one assay; those are over-represented in the sample as a whole. Values without a mark were called inactive. Active and inactive are the calls of the source. No stated cut-off is given here; in the data, active means growth inhibition above about 70%; inactive means the rest.

The first test can be described thus: NCI Yeast Anticancer Drug Screen. Data for the mec2-1 strain (AID 157). To be noted: S. cerevisiae mec2-1 strain, at 50.0 µM (retest, dose inferred, filed as 5.0), stronger effect = higher value. Put shortly: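 Test agents were screened against the mec2-1 yeast strain, with defined DNA repair or cell cycle alteration. Growth was scored as inhibition against vehicle-only controls.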
For `CC(CC(C#CCN(C)C)N(C)C)CC(C)(C)C` (stereo not drawn), the growth inhibition was -10%.

As to `CCCCCCCCCCNC(=O)C[n+]1cccc(C(=O)NCc2ccccc2)c1`, the growth inhibition is 100% (active).

With `Cc1ccc(N2C(N)=C(C#N)C(C#N)(C#N)C2c2ccccc2)cc1` (stereo not drawn), the growth inhibition was 82% (active).

Turning to `O=[N+]([O-])c1cccc(Cl)c1C(Nc1nncs1)Nc1nncs1`, the growth inhibition was 41%.

Take `CCCC(C(=O)OCCNC1CCCCC1)c1ccccc1` (stereo not drawn): the growth inhibition was 14%.

Take `BrCc1ccc([Si](c2ccccc2)(c2ccccc2)c2ccc(CBr)cc2)cc1`: the growth inhibition is 8%.

Consider `CCCCC(O)(c1ccccc1)C(O)(c1ccccc1)c1c(F)c(F)c(F)c(F)c1F` (stereo not drawn), for which the growth inhibition was 99% (active).

Consider `C/C=C\C=N\NC(N)=S`, for which the growth inhibition is 5%.

Consider `NCCc1ccc2oc3cc(=O)c4ccccc4c-3nc2c1`, for which the growth inhibition was 30%.

`CC(C)=CCc1ccc(O)cc1`: the growth inhibition is 98% (active).

Take `CCCCCCCCCCCCCC/[N+]([O-])=C/c1ccc([N+](=O)[O-])o1`: the growth inhibition was 10%.

For the molecule `Fc1ccc(CSC(=S)Nc2ccc(Br)cc2)cc1`, the growth inhibition was 99% (active).

For `C/C(=N\NC(=S)N1CCN(C2CCCCC2)CC1)c1ccccn1`, the growth inhibition is 76% (active).

Take `Cc1ccccc1N=Nc1sc(N)nc1-c1ccccc1`: the growth inhibition is 98% (active).

For the molecule `CN(c1ccc(C(N)=O)cc1)c1c(O)c2ccccc2[nH]c1=O`, the growth inhibition was 48%.

In the case of `Fc1ccc(CSC(=S)Nc2cccc(C(F)(F)F)c2)cc1`, the growth inhibition is 100% (active).

As to `COc1ccccc1C(C)c1ccc2ccccc2c1C(=O)O` (stereo not drawn), the growth inhibition is 93% (active).

For the molecule `CNC(=O)OCc1c(-c2ccccc2)c(-c2ccccc2)n(-c2ccc(OC)cc2)c1COC(=O)NC`, the growth inhibition is 98% (active).

`Cc1cc(SCC(=O)c2ccc(Cl)cc2)cc(C)[o+]1`: the growth inhibition was 90% (active).

With `Cn1cnc([N+](=O)[O-])c1Sc1nc2ccccc2s1`, the growth inhibition is 98% (active).

For the molecule `CCOC(=S)SSC(=S)NCCNC(=S)SSC(=S)OCC`, the growth inhibition is 72% (active).

In the case of `Cc1nc(C)c(C(=O)NNC(=O)C[N+](C)(C)C)cc1C(=O)NNC(=O)C[N+](C)(C)C`, the growth inhibition is 7%.

Consider `CC/C(=C(\CC)c1ccc(O)c(CN(CC)CC)c1)c1ccc(OC)cc1`, for which the growth inhibition was 62%.

For the molecule `CC(C)N(C(=O)CC1(O)CCCCC1)C(C)C`, the growth inhibition is 1%.

For the molecule `CCCCN(CCCC)CC(O)c1cc(-c2ccc(Cl)cc2)nc2cc(C)ccc12` (stereo not drawn), the growth inhibition is 98% (active).

As for `C/C(=C\c1ccccc1Cl)c1ccccn1`, the growth inhibition is 49%.

Regarding `O=C(OC1C2CCC2C2CC21)c1cc([N+](=O)[O-])cc([N+](=O)[O-])c1` (stereo not drawn), the growth inhibition was 99% (active).

With `O=c1[nH]c2c([N+](=O)[O-])cc(Cl)cc2nc1/C=C(\O)c1ccc(F)cc1`, the growth inhibition was 23%.

On to `CC(=O)N[C@H]1CC[C@H]2[C@@H]3CCC4=CC(=O)CC[C@]4(C)[C@H]3CC[C@]12C`, for which the growth inhibition is 95% (active).

Turning to `CC12OC(=O)C(C(N)=O)=C1C=C(c1ccccc1)CC2c1ccccc1` (stereo not drawn), the growth inhibition is 53%.

For the molecule `Cn1c2nc(-[n+]3ccccc3)nc-2c([O-])n(C)c1=O`, the growth inhibition is 7%.

`COc1cc(NCCCCCCCC2CCCCN2)c2ncccc2c1` (stereo not drawn): the growth inhibition was 96% (active).

With `Nc1ncnc(N2CCOCC2)c1N`, the growth inhibition was 0%.

Regarding `CCCCCCCCCCCCNCC(=O)O`, the growth inhibition was 60%.

As to `O=C(O)C1C2CC3CC(C2)CC1C3` (stereo not drawn), the growth inhibition was 47%.

As to `CC(=O)OC1CCC2(C)C(=CCC3C2CCC2(C)C3CC(C(N)=O)C2C(C)=O)C1` (stereo not drawn), the growth inhibition was 79% (active).

As for `CC1(C)CC(=N/O)/C(=N/O)C(=N\NC(N)=S)/C1`, the growth inhibition was 35%.

`CCCCCCCCCCCCCCCCCC1=NCCN1`: the growth inhibition is 98% (active).

As for `O=c1c2ccccc2c2ccccc2c(=O)n1-c1cc2c3ccccc3ccc2c2ccccc12`, the growth inhibition was 9%.

Staying with this test, now noted: S. cerevisiae mec2-1 strain, at 50.0 µM, stronger effect = higher value.
Regarding `CC(CC(C#CCN(C)C)N(C)C)CC(C)(C)C` (stereo not drawn), the growth inhibition was 15.6%.

`CCCCCCCCCCNC(=O)C[n+]1cccc(C(=O)NCc2ccccc2)c1`: the growth inhibition is 99.7% (active).

Turning to `Cc1ccc(N2C(N)=C(C#N)C(C#N)(C#N)C2c2ccccc2)cc1` (stereo not drawn), the growth inhibition was 38.1%.

In the case of `O=[N+]([O-])c1cccc(Cl)c1C(Nc1nncs1)Nc1nncs1`, the growth inhibition is 27.7%.

As to `CCCC(C(=O)OCCNC1CCCCC1)c1ccccc1` (stereo not drawn), the growth inhibition is 11.9%.

As to `BrCc1ccc([Si](c2ccccc2)(c2ccccc2)c2ccc(CBr)cc2)cc1`, the growth inhibition is 20.1%.

As to `CCCCC(O)(c1ccccc1)C(O)(c1ccccc1)c1c(F)c(F)c(F)c(F)c1F` (stereo not drawn), the growth inhibition is 96.6% (active).

Turning to `C/C=C\C=N\NC(N)=S`, the growth inhibition was 83.7% (active).

As for `NCCc1ccc2oc3cc(=O)c4ccccc4c-3nc2c1`, the growth inhibition is 24.7%.

Regarding `CC(C)=CCc1ccc(O)cc1`, the growth inhibition was 25.1%.

`CCCCCCCCCCCCCC/[N+]([O-])=C/c1ccc([N+](=O)[O-])o1`: the growth inhibition is 45.3%.

Consider `Fc1ccc(CSC(=S)Nc2ccc(Br)cc2)cc1`, for which the growth inhibition was 90% (active).

Regarding `C/C(=N\NC(=S)N1CCN(C2CCCCC2)CC1)c1ccccn1`, the growth inhibition is 98.7% (active).

As to `Cc1ccccc1N=Nc1sc(N)nc1-c1ccccc1`, the growth inhibition is 22.2%.

Take `CN(c1ccc(C(N)=O)cc1)c1c(O)c2ccccc2[nH]c1=O`: the growth inhibition is 6.8%.

In the case of `Fc1ccc(CSC(=S)Nc2cccc(C(F)(F)F)c2)cc1`, the growth inhibition is 99.8% (active).

With `COc1ccccc1C(C)c1ccc2ccccc2c1C(=O)O` (stereo not drawn), the growth inhibition was 94% (active).

Regarding `CNC(=O)OCc1c(-c2ccccc2)c(-c2ccccc2)n(-c2ccc(OC)cc2)c1COC(=O)NC`, the growth inhibition is 78.3% (active).

`Cc1cc(SCC(=O)c2ccc(Cl)cc2)cc(C)[o+]1`: the growth inhibition is 95.5% (active).

Turning to `Cn1cnc([N+](=O)[O-])c1Sc1nc2ccccc2s1`, the growth inhibition was 92.3% (active).

For `CCOC(=S)SSC(=S)NCCNC(=S)SSC(=S)OCC`, the growth inhibition was 36.5%.

For `Cc1nc(C)c(C(=O)NNC(=O)C[N+](C)(C)C)cc1C(=O)NNC(=O)C[N+](C)(C)C`, the growth inhibition is -8.4%.

On to `CC/C(=C(\CC)c1ccc(O)c(CN(CC)CC)c1)c1ccc(OC)cc1`, for which the growth inhibition is 99.7% (active).

Turning to `CC(C)N(C(=O)CC1(O)CCCCC1)C(C)C`, the growth inhibition was -11.9%.

`CCCCN(CCCC)CC(O)c1cc(-c2ccc(Cl)cc2)nc2cc(C)ccc12` (stereo not drawn): the growth inhibition is 99.2% (active).

As for `C/C(=C\c1ccccc1Cl)c1ccccn1`, the growth inhibition is 89.6% (active).

Take `O=C(OC1C2CCC2C2CC21)c1cc([N+](=O)[O-])cc([N+](=O)[O-])c1` (stereo not drawn): the growth inhibition was 98.1% (active).

For `O=c1[nH]c2c([N+](=O)[O-])cc(Cl)cc2nc1/C=C(\O)c1ccc(F)cc1`, the growth inhibition is 42.8%.

As to `CC(=O)N[C@H]1CC[C@H]2[C@@H]3CCC4=CC(=O)CC[C@]4(C)[C@H]3CC[C@]12C`, the growth inhibition was 94.5% (active).

In the case of `CC12OC(=O)C(C(N)=O)=C1C=C(c1ccccc1)CC2c1ccccc1` (stereo not drawn), the growth inhibition is 43.9%.

As for `Cn1c2nc(-[n+]3ccccc3)nc-2c([O-])n(C)c1=O`, the growth inhibition was -2.25%.

Regarding `COc1cc(NCCCCCCCC2CCCCN2)c2ncccc2c1` (stereo not drawn), the growth inhibition is 79% (active).

For the molecule `Nc1ncnc(N2CCOCC2)c1N`, the growth inhibition is 29.6%.

As for `CCCCCCCCCCCCNCC(=O)O`, the growth inhibition is 87.6% (active).

`O=C(O)C1C2CC3CC(C2)CC1C3` (stereo not drawn): the growth inhibition was 5.85%.

For the molecule `CC(=O)OC1CCC2(C)C(=CCC3C2CCC2(C)C3CC(C(N)=O)C2C(C)=O)C1` (stereo not drawn), the growth inhibition was 14.6%.

For the molecule `CC1(C)CC(=N/O)/C(=N/O)C(=N\NC(N)=S)/C1`, the growth inhibition was 49.1%.

In the case of `CCCCCCCCCCCCCCCCCC1=NCCN1`, the growth inhibition was 99.3% (active).

`O=c1c2ccccc2c2ccccc2c(=O)n1-c1cc2c3ccccc3ccc2c2ccccc12`: the growth inhibition was -12.8%.

The values above are taken from PubChem BioAssay (NCI).
